# Data as given in PubChem BioAssay AID485270 (The Scripps Research Institute Molecular Screening Center, 2010).
# Among all 330,000 compounds or so, about 5,800 (1.8%) were called active. Cut-off read from the data, not from the text of the source: active = inhibition mostly above about 38% (no sharp cut-off); inactive = mostly below about 40%. For the sample, actives were picked, then their nearest neighbours and some compounds at random.
# Target: Orexin/Hypocretin receptor type 1 (Homo sapiens) (UniProt O43613)
# Experiment: antagonists of human orexin 1 receptor (OX1R) (AID 485270);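 note: 0% = agonist challenge alone and 100% = reference antagonist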
# Settings: OX1R-expressing cells, FRET antagonist read-out; at 6.6 µM; active compounds read high
# Sequence of Orexin/Hypocretin receptor type 1 (Homo sapiens) (O43613 whole entry, looked up): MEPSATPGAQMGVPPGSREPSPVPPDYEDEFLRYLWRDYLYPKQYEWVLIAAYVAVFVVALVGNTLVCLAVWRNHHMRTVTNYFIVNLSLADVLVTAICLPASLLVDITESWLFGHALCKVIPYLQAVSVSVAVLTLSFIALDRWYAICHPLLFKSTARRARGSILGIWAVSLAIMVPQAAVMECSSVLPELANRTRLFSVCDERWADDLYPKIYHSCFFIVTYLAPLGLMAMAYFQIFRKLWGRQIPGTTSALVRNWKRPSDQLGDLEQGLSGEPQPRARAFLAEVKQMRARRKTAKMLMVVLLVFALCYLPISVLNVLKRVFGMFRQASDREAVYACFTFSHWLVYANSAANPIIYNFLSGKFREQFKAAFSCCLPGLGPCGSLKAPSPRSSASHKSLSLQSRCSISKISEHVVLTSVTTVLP
row,SMILES,inhibition
1,Cc1noc(C)c1CSCC(=O)Nc1nc2ccc(Oc3ccccc3)cc2s1,76% (active)
2,COc1ccc(-c2nnc(NC(=O)CS(=O)(=O)c3ccc(Cl)cc3)o2)c(OC)c1,47.9% (active)
3,CN1C(=O)[C@H]2[C@@H](/C=C/c3ccccc3)N3C(=O)CN(Cc4ccc(-c5ccccc5)cc4)C(=O)[C@@]3(C)[C@H]2C1=O,-0.45% (inactive)
4,COc1ccc(CNC(=O)c2c(C)cc(=O)oc2C)cc1OC,8.87% (inactive)
5,CC[C@@H](C)[C@@H]1CN([C@@H](C)CN2CCC[C@H]2CN2C(N)=NC[C@H]2C(C)C)C(=N)N1CCc1ccc(Cl)c(Cl)c1,-3.86% (inactive)
6,O=C(NCc1ccco1)C1CCCN(S(=O)(=O)c2cnc[nH]2)C1 (stereo unspecified),6.51% (inactive)
7,CC(C)C(NC(=O)c1c(F)cccc1F)C(=O)NNC(=O)c1ccccc1 (stereo unspecified),2.8% (inactive)
8,O=C(COC(=O)c1cccnc1Cl)Nc1ccc(S(=O)(=O)N2CCOCC2)cc1,7% (inactive)
9,CC(=O)Nc1ccc(S(=O)(=O)NCCC(=O)N2CCN(c3ccccc3Cl)CC2)cc1,13.1% (inactive)
10,Cc1c(C(=O)Nc2cccc(S(=O)(=O)N3CCOCC3)c2)oc2ccccc12,24.2% (inactive)
11,Cc1cccc(OCC(=O)OCC(=O)Nc2ccc(Cl)cn2)c1,4.09% (inactive)
12,Cc1ccc(C)c(S(=O)(=O)N2CCN(c3ncnc4sccc34)CC2)c1,28.6% (active)
13,Cc1nn(Cc2ccccc2)c(Cl)c1C(=O)OC1CCOC1=O (stereo unspecified),21.6% (inactive)
14,C[C@H](CO)N1C[C@H](C)[C@H](CN(C)CC2CC2)Oc2ccc(NC(=O)CCN3CCOCC3)cc2C1=O,-2.5% (inactive)
15,O=C(COC(=O)Cc1ccc([N+](=O)[O-])cc1)NC1CCCCCC1,2.43% (inactive)
16,O=C(OCc1ccc([N+](=O)[O-])cc1)c1ccccn1,5.7% (inactive)
17,CC1CN(C(=O)c2ccccc2NS(=O)(=O)c2cccc([N+](=O)[O-])c2)CC(C)O1 (stereo unspecified),27.1% (inactive)
18,O=C(NCc1ccco1)C1CCCN(S(=O)(=O)c2ccccc2)C1 (stereo unspecified),22.4% (inactive)
19,Cc1ccc2c(c1)c1ncnc(N3CCc4ccccc4C3)c1n2C,74.4% (active)

row,SMILES,inhibition
1,Cc1ccc(-n2nc3ccc(NC(=O)/C=C/c4ccco4)cc3n2)cc1C,21.4% (inactive)
2,COc1cc(C(=S)N2CCOCC2)cc(OC)c1OC(=O)c1cc([N+](=O)[O-])cc([N+](=O)[O-])c1,66.5% (inactive)
3,CCN(C(=O)COC(=O)c1ccccc1O)c1cccc2ccccc12,4.23% (inactive)
4,Fc1ccc2cnc(-c3ccccc3)cc2c1,1.78% (inactive)
5,O=C(CCCNS(=O)(=O)c1cccc2nsnc12)NCCN1CCN(c2ccccc2F)CC1,26.2% (inactive)
6,N#CCCN(C(=O)COC(=O)c1ccc(S(=O)(=O)N2CCCCCC2)cc1)c1ccccc1,16.8% (inactive)
7,CC[C@@]1(C(=O)OC)N[C@H](CN(C)C(C)=O)[C@@H]2C(=O)N(C)C(=O)[C@@H]21,1.97% (inactive)
8,COc1ccccc1CCNC(=O)C(=O)NCCC1CCCCN1S(=O)(=O)c1cccs1 (stereo unspecified),57.5% (active)
9,CCN1/C(=C/c2ccc3ccc(C)cc3[n+]2CC)Sc2ccccc21,38.5% (inactive)
10,COC(=O)c1ccc(/C=N/NC(=O)C(=O)N2CCCCCC2)cc1,44.8% (inactive)
11,COCCN(Cc1nc(-c2ccc(C(F)(F)F)cc2)no1)C(C)C,-2.95% (inactive)
12,O=C(Nc1ccccc1)O/N=C1\CCCCC1c1ccc([N+](=O)[O-])cc1[N+](=O)[O-] (stereo unspecified),28.9% (inactive)
13,COc1cccc(NC(=O)COC(=O)c2ccc3ccccc3n2)c1,10.5% (inactive)
14,CCn1c(SCC(=O)c2ccc3ccccc3c2)nnc1-c1cccs1,79.6% (active)
15,O=C(CCNC(=O)c1ccccc1Cl)NN=Cc1ccco1,9.66% (inactive)
16,COc1ccc(OCC(=O)NNC(=O)C2CCC2)cc1,-2.24% (inactive)
17,O=C(CN1C(=O)NC2(CCCCCC2)C1=O)NCc1ccc(F)cc1,6.28% (inactive)
18,COc1ccc(NC(=O)C2CCCN(S(=O)(=O)c3cccc4cccnc34)C2)cc1 (stereo unspecified),4.36% (inactive)
19,CN(CC(=O)Nc1ccc(C(N)=O)cc1)S(=O)(=O)c1ccc2c(c1)OCCO2,6.44% (inactive)

row,SMILES,inhibition
1,Cc1c(C(=O)N2CC(C)OC(C)C2)sc2nc(-c3ccccc3)cn12 (stereo unspecified),19.5% (inactive)
2,CCOC(=O)Cn1c(O)c(N=NC(=O)CNC(=O)Cc2ccccc2)c2ccccc21,38.3% (active)
3,Cc1cccc([C@H]2[C@@H]3C=CC[C@@H](C)[C@@H]3C(=O)N2Cc2ccccc2)c1,23.4% (inactive)
4,COc1cccc(C(=O)OCC(=O)c2[nH]c(C)c(C(C)=O)c2C)c1,12.8% (inactive)
5,CN(Cc1ccc(CNC[C@H]2O[C@@H](n3cnc4c(N)ncnc43)[C@H](O)[C@@H]2O)o1)S(C)(=O)=O,-3.7% (inactive)
6,O=C(NCc1cccnc1)c1cc(S(=O)(=O)N2CCOCC2)c(Cl)cc1Cl,2.88% (inactive)
7,c1ccc(-c2nnc(SCc3nc4ccccc4[nH]3)o2)cc1,16.7% (inactive)
8,COc1cc(NC(=O)c2[nH]cnc2C(N)=O)cc(C(=O)Nc2cccc(C(F)(F)F)c2)c1,33.6% (inactive)
9,CC(NC(=O)COC(=O)Cn1cc(C(F)(F)F)ccc1=O)c1ccccc1 (stereo unspecified),3.44% (inactive)
10,c1ccc(-c2nc(NCc3ccco3)c3ccccc3n2)cc1,81.6% (active)
11,O=C(CCC(=O)c1cccs1)Nc1nc2ccccc2s1,6.48% (inactive)
12,COc1ccc(N2C(=O)c3cccc4cccc(c34)C2=O)nn1,62.1% (active)
13,COc1ccccc1OCCNCC(O)COc1cccc2[nH]c3ccccc3c12 (stereo unspecified),59.7% (active)
14,COc1ccc(/C=C/C(=O)Nc2ccc(C34CC5CC(CC(O)(C5)C3)C4)cc2)cc1OC,18.9% (inactive)
15,COc1ccc(NC(=O)Nc2cccc3cccnc23)cc1,40% (active)
16,c1ccc(-c2cc(-c3ccccc3)[nH]n2)cc1,10.7% (inactive)
17,O=C(Nc1cccc(S(=O)(=O)NC2=NCCC2)c1)c1ccc(F)cc1F,3.06% (inactive)
18,O=S(=O)(NCC1CN(S(=O)(=O)c2ccc3c(c2)OCCO3)C1)c1c(F)cccc1F,3.02% (inactive)
